Only some compounds are listed: those with a hit (about 10% of all), similar ones and a draw of the others.
HEK cytotox: Cytotoxic Profiling in HEK 293 Cell Line of Diverse Libraries Using Quantitative High-Throughput Screening; 6.6% of 94,000 active; HEK 293 viability, ATP luminescence (CellTiter-Glo), 48-72 h; Potency, µM (highest dose often 115 µM), most hits filed as inhibitors; also: nearly all actives have a fitted effect of over 60% in size
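Viability of HEK 293 cells, plated at 250 cells/well, was judged by cellular ATP after compound treatment for 48 or 72 hr. Luminescence was imaged 10 min after CellTiter-Glo addition at room temperature.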
hNpr1 antagonist: Natriuretic polypeptide receptor (hNpr1) antagonism - Primary qHTS. HEK293 hNpr1 GloSensor cGMP, ANP-stimulated luminescence. Potency, µM (top dose mostly 46.3 µM), hits mostly inhibitors. 1.6% of 76,000 active; calls by dose curve; also: nearly all actives have a fitted effect of over 60% in size
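HEK293 cells stably expressing human Npr1 and cGMP GloSensor pGS-40F, loaded 2 h with 2% GloSensor reagent, given compound 30 min at room temperature. Luminescence read before and 20 min after 0.1 nM hNppA.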
NIH3T3 tox: Cytotoxic Profiling in NIH 3T3 Cell Line of Diverse Libraries Using Quantitative High-Throughput Screening; 4.3% of 94,000 active; NIH 3T3 viability, CellTiter-Glo ATP luminescence, 48-72 h; Potency, µM (series often up to 96.7 µM), actives largely listed as inhibitors; also: nearly all actives have a fitted effect of over 55% in size
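First NIH 3T3 cells are plated at 400 cells/well; next compound is pinned in; then plates incubate 48 or 72 hr at 37 °C; finally CellTiter-Glo is added and luminescence read after 10 min.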
GPT2 inh: Primary qHTS assay for inhibitors of Glutamate pyruvate transaminase 2 (GPT2) | 0.25% of 100,000 active | Potency, µM (highest dose often 57.7 µM), usual class: inhibitors | Alanine aminotransferase 2 (Homo sapiens), Q8TD30 | Recombinant GPT2, coupled pyruvate oxidase/HRP Amplex Red fluorescence; also: nearly all actives have a fitted effect of over 60% in size
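GPT2 10ng/uL, a-KG 250uM, L-Ala 2mM, HEPES pH7.5 + 0.0001% Tween; 30 min RT. Then Amplex mix (PO/HRP/ThPP), 30 min RT dark, fluorescence. AOA 50uM used as positive control.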
Luciferase inh: Firefly luciferase inhibition profiling of diverse chemical library using quantitative high-throughput screening | Luciferin 4-monooxygenase (Photinus pyralis), P08659 | purified P. pyralis luciferase, luminescence, biochemical | Potency, µM (top dose mostly 115 µM), usual class: inhibitors | 2.5% of 76,000 active; also: nearly all actives have a fitted effect of over 65% in size
Target sequence (P08659 whole entry, looked up): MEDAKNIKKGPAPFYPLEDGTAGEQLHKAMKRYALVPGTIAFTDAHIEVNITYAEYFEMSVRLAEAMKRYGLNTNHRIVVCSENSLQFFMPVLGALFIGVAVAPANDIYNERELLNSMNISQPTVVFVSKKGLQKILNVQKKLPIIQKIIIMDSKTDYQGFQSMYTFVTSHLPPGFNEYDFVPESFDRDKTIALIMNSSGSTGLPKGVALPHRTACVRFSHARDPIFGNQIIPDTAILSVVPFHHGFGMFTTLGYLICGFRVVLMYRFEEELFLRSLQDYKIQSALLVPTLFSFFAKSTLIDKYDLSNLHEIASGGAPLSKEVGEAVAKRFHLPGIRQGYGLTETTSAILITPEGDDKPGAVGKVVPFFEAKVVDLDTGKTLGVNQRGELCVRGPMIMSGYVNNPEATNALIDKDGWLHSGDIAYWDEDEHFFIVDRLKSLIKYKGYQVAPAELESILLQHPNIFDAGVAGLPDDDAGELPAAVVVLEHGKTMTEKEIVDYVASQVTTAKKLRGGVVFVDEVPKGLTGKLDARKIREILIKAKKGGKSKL
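Luminescence read by CCD imaging after purified firefly luciferase (10nM final) was added to substrate buffer holding 10uM D-luciferin and 10uM ATP, pH 7.5, pre-dosed with compound.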
Npr1 antag conf: Natriuretic polypeptide receptor (hNpr1) antagonism - Confirmation | shares compounds with hNpr1 antagonist | AID 1347044, 2019 | HEK293 hNpr1 cGMP GloSensor luminescence, ANP-stimulated | 76% of 1,400 active | Potency, µM (top dose mostly 57.6 µM), actives largely listed as inhibitors; calls by dose curve; also: nearly all actives have a fitted effect of over 70% in size
NPR2 antag: Natriuretic polypeptide receptor (hNpr2) antagonism - Subtype selectivity assay; Potency, µM (titrated, usually from 57.6 µM), hits mostly inhibitors; 67% of 1,400 active; shares compounds with hNpr1 antagonist; AID 1347046, 2019; HEK293 hNpr2 GloSensor cGMP luminescence, CNP-stimulated; calls by dose curve; also: nearly all actives have a fitted effect of over 70% in size
FLuc counter: Natriuretic polypeptide receptor (hNpr1) antagonism - Confirmation firefly luciferase (FLuc) inhibition counterscreen | shares compounds with hNpr1 antagonist | purified FLuc enzyme, luminescence, Km substrate | Potency, µM (series often up to 57.6 µM), hits mostly inhibitors | 0.7% of 1,400 active | AID 1347047, 2019
GloSensor ctrl: Natriuretic polypeptide receptor (hNpr1) antagonism - Counterscreen GloSensor control cell line | Potency, µM (doses to about 57.6 µM), most hits filed as inhibitors | HEK293 GloSensor cGMP, SNP-stimulated, luminescence | 69% of 1,400 active | AID 1347051, 2019 | shares compounds with hNpr1 antagonist; calls by dose curve; also: nearly all actives have a fitted effect of over 70% in size
Large screens that a line does not name were inactive (follow-up assays come after a bar, where shown). Unless noted, calls follow the shape of the dose curve; as a rule, active = well fitted curve in the direction sought with a large enough effect; inconclusive = small, poorly fitted or top-dose-only effect, or another doubt; inactive = no such curve, though single readings can be large; an effect the other way counts as inactive or inconclusive.

CCc1cccc(NC(=O)Cn2cccc2-c2nc(-c3ccccc3)no2)c1	NIH3T3 tox inconclusive
Cc1ccsc1C(=O)N1CCC(N2C(=O)CCC2C(=O)NCc2cccnc2)CC1 (configuration not stated)	none (no result: hNpr1 antagonist, Luciferase inh)
CCCC(O)CN1CCC(=O)N(CC2CC2)Cc2cc(OC)ccc21 (configuration not stated)	HEK cytotox inconclusive (no result: hNpr1 antagonist, GPT2 inh, Luciferase inh)
Cc1nc2cccnc2n1CC1CCCN(S(=O)(=O)c2ccc(C(C)C)cc2)C1 (configuration not stated)	HEK cytotox inconclusive, hNpr1 antagonist inconclusive, NIH3T3 tox inconclusive | Npr1 antag conf 27µM | NPR2 antag inconclusive | FLuc counter inactive | GloSensor ctrl 24µM
COc1ccc(OC)c(S(=O)(=O)N2CC(N3CC(C(=O)N4CCCC4)CC3=O)C2)c1 (configuration not stated)	none (no result: hNpr1 antagonist, Luciferase inh)
COc1c(C)cccc1C(=O)N1CCOC(c2ccc(Cl)c(Cl)c2)C1 (configuration not stated)	HEK cytotox inconclusive, hNpr1 antagonist 10µM, NIH3T3 tox inconclusive | Npr1 antag conf 17µM | NPR2 antag 19µM | FLuc counter inactive | GloSensor ctrl 15µM
COc1ccc(C(=O)N2CCC3(CC2)OC(=O)N(Cc2ccccc2F)C3(C)c2ccccc2)cn1 (configuration not stated)	HEK cytotox inconclusive, NIH3T3 tox inconclusive
Cc1ccc(S(=O)(=O)N2CCCC(CCC(=O)N3CCCCC3)C2)cc1 (configuration not stated)	HEK cytotox inconclusive, hNpr1 antagonist 13µM, NIH3T3 tox inconclusive | Npr1 antag conf inconclusive | NPR2 antag inconclusive | FLuc counter inactive | GloSensor ctrl inconclusive
COc1ccc(CN2C[C@H]3CN(Cc4ccc(C)cc4)CCN3C2=O)cc1	HEK cytotox inconclusive, hNpr1 antagonist 18µM, NIH3T3 tox inconclusive | Npr1 antag conf 18µM | NPR2 antag 22µM | FLuc counter inactive | GloSensor ctrl 20µM
CC(C)c1noc(-c2cn(C3CCN(C(=O)c4ccc(OC(F)(F)F)cc4)C3)nn2)n1 (configuration not stated)	HEK cytotox inconclusive, hNpr1 antagonist 14µM, NIH3T3 tox inconclusive | Npr1 antag conf 14µM | NPR2 antag 19µM | FLuc counter inactive | GloSensor ctrl 15µM
O=[S+]1([O-])NCC2(CCN(Cc3cccs3)CC2)Oc2ncccc21	none (no result: hNpr1 antagonist, Luciferase inh)
O=C(NCC1CC1)c1nc2c(o1)CCN(Cc1ccc3c(c1)CCO3)CC2	HEK cytotox inconclusive, hNpr1 antagonist 25.1µM, NIH3T3 tox inconclusive | Npr1 antag conf 44.4µM | NPR2 antag inconclusive | FLuc counter inactive | GloSensor ctrl 35.3µM
CCC(=O)N1CCC(CC)(N2CCN(S(=O)(=O)c3ccccc3C(F)(F)F)CC2)C1 (configuration not stated)	HEK cytotox inconclusive, NIH3T3 tox inconclusive
Cc1cccc2c1nc1n2[C@@H](CNCc2ccccc2)COC1	HEK cytotox inconclusive, hNpr1 antagonist 20µM, NIH3T3 tox inconclusive | Npr1 antag conf 31µM | NPR2 antag 31µM | FLuc counter inactive | GloSensor ctrl 22µM
O=C(c1ccncc1)N1CC2CCC(C1)N2Cc1ccc(-c2cccs2)cc1	HEK cytotox inconclusive, NIH3T3 tox inconclusive (no result: hNpr1 antagonist, Luciferase inh) | Npr1 antag conf 4.3µM | NPR2 antag 5.4µM | FLuc counter inactive | GloSensor ctrl 4.3µM
Cc1ccc([S+](=O)([O-])NC2CCCN(CCn3nc4n(c3=O)CCCC4)C2)cc1 (configuration not stated)	none (no result: hNpr1 antagonist, GPT2 inh, Luciferase inh)
Cn1ncc2c(C(=O)NCCc3ccc(F)cc3)cc(-c3ccc(Cl)nc3)nc21	none (no result: hNpr1 antagonist, Luciferase inh)
O=C(C1COc2ccccc2O1)N1CCN(c2cc(-c3ccc(Cl)cc3)[nH]n2)CC1 (configuration not stated)	HEK cytotox 45µM, hNpr1 antagonist inconclusive, NIH3T3 tox inconclusive | Npr1 antag conf 15µM | NPR2 antag 22µM | FLuc counter inactive | GloSensor ctrl 14µM
O=C(NCc1cccs1)c1cc(-c2cccnc2)c2nncn2n1	NIH3T3 tox inconclusive (no result: hNpr1 antagonist, Luciferase inh)
CCC(C)NC(=O)N1CC(Oc2ccc(-c3nc(-c4ccccc4)no3)cc2)C1 (configuration not stated)	hNpr1 antagonist 1.3µM, NIH3T3 tox inconclusive | Npr1 antag conf 1.9µM | NPR2 antag 3.1µM | FLuc counter inactive | GloSensor ctrl 2.2µM
c1ccc2ncc(CNC[C@H]3COCc4nc5ccccc5n43)cc2c1	HEK cytotox inconclusive, hNpr1 antagonist 20µM, NIH3T3 tox inconclusive | Npr1 antag conf 31µM | NPR2 antag 31µM | FLuc counter inactive | GloSensor ctrl 28µM
O=C(NC[C@H]1O[C@H](Cc2cc(CN3CCN(c4ccccc4)CC3)on2)CC[C@@H]1O)c1ccccc1	none
CC(=O)N1CCN(c2nc3c(s2)CC(C(=O)Nc2cccc(C(C)(C)C)c2)CC3)CC1 (configuration not stated)	HEK cytotox inconclusive, hNpr1 antagonist 18µM, NIH3T3 tox inconclusive | Npr1 antag conf 12µM | NPR2 antag 15µM | FLuc counter inactive | GloSensor ctrl 11µM
O=C1COc2ccc(-c3ccoc3)nc2CN1Cc1ccccc1	HEK cytotox inconclusive, hNpr1 antagonist inconclusive, NIH3T3 tox inconclusive | Npr1 antag conf inconclusive | NPR2 antag inconclusive | FLuc counter inactive | GloSensor ctrl inconclusive
COc1ccc(-c2noc(-c3cccn3CC(=O)Nc3ccccc3F)n2)cc1F	none
Cc1nc(-c2cn(C3CCCN(C(=O)c4ccc(F)cc4)C3)nn2)no1 (configuration not stated)	none
O=C(c1ccccc1Cl)N1CCN(c2cc(-c3ccc(Cl)cc3)[nH]n2)CC1	HEK cytotox inconclusive, hNpr1 antagonist 7.9µM, NIH3T3 tox inconclusive | Npr1 antag conf 14µM | NPR2 antag 14µM | FLuc counter inactive | GloSensor ctrl 11µM

High-throughput results: PubChem BioAssay, National Center for Advancing Translational Sciences (NCATS)
